Rows were chosen to be rich in hits. Some 21% of all compounds tested hit in one or more screens of this group.
ClpP mod: qHTS Assay for Activators of ClpP; ATP-dependent Clp protease proteolytic subunit (Bacillus subtilis (strain 168)), P80244; purified B. subtilis ClpP, FRET peptide cleavage, 20 min; Potency, µM (top dose mostly 57.5 µM); actives 1.9% (n = 340,000); AID 651965, 2013; active = well fitted falling curve with a large enough effect; inconclusive = small, poorly fitted or top-dose-only effect; inactive = no such curve, though single readings can be large or run the other way; also: the source files actives as falling curves though it sought activators and does not explain the sign; nearly all actives have a fitted effect of over 65% in size
Target sequence (P80244 whole entry, looked up): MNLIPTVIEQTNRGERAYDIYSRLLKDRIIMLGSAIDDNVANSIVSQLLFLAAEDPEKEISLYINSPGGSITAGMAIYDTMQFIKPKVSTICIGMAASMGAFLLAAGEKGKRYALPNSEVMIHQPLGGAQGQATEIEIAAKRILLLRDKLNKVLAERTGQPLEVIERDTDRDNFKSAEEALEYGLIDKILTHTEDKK
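Purified B. subtilis ClpP, 10 microg/mL final in Tris/HCl pH8 with KCl, BSA, glycerol and Tween-20, cleaved an Abz/nitrotyrosine-quenched decapeptide. Fluorescence (ex 320, em 430) was read at 0 and 20 min at room temperature. Delta was normalized to 5.8 microM ADEP and DMSO/no-enzyme controls.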
DT40 TDP1 no CPT: qHTS for Inhibitors of human tyrosyl-DNA phosphodiesterase 1 (TDP1): qHTS in cells in absence of CPT; DT40 Tdp1-/- hTDP1 cells, no CPT, ATP luminescence, 48 h; actives 15% (n = 420,000); Potency, µM (titrated, usually from 46.2 µM), most hits filed as inhibitors; also: nearly all actives have a fitted effect of over 55% in size
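A cellular qHTS used chicken DT40 cells lacking endogenous Tdp1 but carrying stably transfected human TDP1. Compounds were applied without camptothecin, and cell growth kinetics were judged by ATP-dependent luminescence after ≥48 hr.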
IL-1B inflam inh: inflammasome signaling inhibition, IL-1 beta readout; AID 743279; THP-1 LPS/ATP IL-1B secretion, AlphaLISA, 16 h; hits give low values; activity change, % at 57.5 µM; actives 4.7% (n = 360,000); in the data active = activity change below about -50%; inconclusive = mostly about -30% to -49%
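Secreted IL-1B measured by AlphaLISA bead assay after 16 h compound exposure of THP-1 cells; compounds (final up to 57.5 uM) added 1 h before LPS (250 ng/mL) and ATP (1.25 mM) stimulation; lower signal means less secretion.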
TDP1 cell CPT: growth inhibition of DT40 Tdp1-/-;hTDP1 cells with camptothecin (screen for TDP1 inhibitors) | actives 12% (n = 420,000) | Potency, µM (titrated, usually from 46.2 µM), hits mostly inhibitors | chicken DT40 Tdp1-/-;hTDP1 cells + 20 nM CPT, ATP luminescence, 48 h | AID 686979; also: nearly all actives have a fitted effect of over 55% in size
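Cell growth measured by CellTiter-Glo luminescence after a minimum 48 h, 37 C compound exposure with 20 nM CPT in Tdp1-knockout DT40 cells stably expressing hTDP1, seeded 400/well; qHTS titration format.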
DRD3 agonist: D3 dopamine receptor (human) agonism. P35462. actives 0.58% (n = 410,000). AID 652048. max activation, %. D3R DiscoveRx beta-arrestin cells, luminescence, 90 min; in the data active = max activation above about 30%
Target sequence (P35462 whole entry, looked up): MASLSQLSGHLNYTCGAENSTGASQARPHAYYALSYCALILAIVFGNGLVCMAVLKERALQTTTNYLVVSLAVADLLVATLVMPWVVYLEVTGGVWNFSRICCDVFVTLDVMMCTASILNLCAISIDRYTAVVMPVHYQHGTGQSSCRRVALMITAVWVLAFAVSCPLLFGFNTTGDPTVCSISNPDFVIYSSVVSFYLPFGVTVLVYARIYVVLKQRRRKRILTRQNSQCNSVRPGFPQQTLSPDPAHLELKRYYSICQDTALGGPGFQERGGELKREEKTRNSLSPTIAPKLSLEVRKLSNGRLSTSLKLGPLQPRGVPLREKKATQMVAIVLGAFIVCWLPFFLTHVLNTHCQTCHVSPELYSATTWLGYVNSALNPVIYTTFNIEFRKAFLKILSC
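Cells at 1500/well, incubated overnight, then treated with pinned compounds (dopamine as control) for 90 min at 37 degrees C. DiscoveRx reagent added for 30 - 60 minutes at room temperature; luminescence read.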
D3 antag: antagonists of human D3 dopamine receptor. P35462. D3R cells, DiscoveRx beta-arrestin luminescence, antagonist mode; hits give low values. max response, negative = inhibition, %. actives 2.5% (n = 360,000); in the data active = max response below about -50%; inconclusive = no clear call, values can overlap the other calls
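Cells plated overnight at 1500 cells/well, then exposed to library compounds with dopamine controls for 90 minutes at 37 degrees C. DiscoveRx reagent added for 30–60 minutes at room temperature; luminescence read, quantitative HTS format.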
Hits are given with their value; 0 = inactive; ? = inconclusive; - = no result given; [ ] = remark or other dose. Unless noted, calls follow the shape of the dose curve; as a rule, active = well fitted inhibition curve with a large enough effect; inconclusive = small, poorly fitted or top-dose-only effect; inactive = flat fitted curve, though single readings scatter.

SMILES	ClpP mod	DT40 TDP1 no CPT	IL-1B inflam inh	TDP1 cell CPT	DRD3 agonist	D3 antag
Fc1ccc(Nc2ccnc(Nc3ccc(F)cc3)n2)cc1	0	18µM	-94	16µM	0	?
COc1ccc(-c2c(C#Cc3ccsc3)c3cc(-c4ccc5cc[nH]c5c4)ccc3n2C)cc1	0	21µM	0	?	0	0
CC1Cc2ccccc2N1Cc1nc2scc(-c3cccs3)c2c(=O)[nH]1 (centres undefined)	0	0	0	0	0	0
COc1ccc(CCNC(=O)NCc2noc3ccc(C)cc23)c(OC)c1	0	?	-	0	0	-
CC1CCCN(S(=O)(=O)c2ccc(NC(=O)Cn3nnc(-c4ccccc4F)n3)cc2)C1 (centres undefined)	0	23µM	0	?	0	0
Cc1ccc(C(=O)N/C(=C/C=C\c2ccccc2)C(=O)NCc2ccco2)cc1	-	?	0	?	0	0
Cc1ccc(NC(=O)NCCN2CCN(c3ccccc3)CC2)cc1Cl	0	?	?	?	0	-71.0
CNC(=O)N(O)C1N(NC(=O)Nc2ccccc2)C(=S)SC1(C)C (centres undefined)	-	0	0	0	0	0
CCN(CC)CCCNC(=O)c1nn(-c2ccc(OC)cc2)c(=O)c2c1c1ccccc1n2C	0	0	-	0	0	-
CC(=O)N(Cc1ccccc1)Cc1nc2sc(C)c(C)c2c(=O)[nH]1	-	13µM	0	0	0	0
COc1ccc(CNC(=O)c2cnc3sc(N4CCCC4)nn3c2=O)c(OC)c1	0	0	-	0	0	-
CC(C)(C)OC(=O)N(Cc1ccccc1)Cc1cccc(OCc2cccc(NC(=O)c3ccccc3)c2)c1	0	23µM	0	23µM	0	0
CC(C)Oc1cc(F)ccc1-c1cc(C(=O)NCc2cccs2)[nH]n1	0	?	0	?	0	0
C=CCc1c(C)nc2c(C(=O)O)cnn2c1C	32µM	0	0	0	0	0
CCOC(=O)c1c(-c2ccc(C)cc2)csc1NC(=O)C1CCCO1 (centres undefined)	0	26µM	0	?	0	0
COCCNC(=S)NCCc1ccc(Cl)cc1Cl	0	0	0	0	0	0
CN(Cc1ccccc1F)C(=O)CNC(=O)Cc1cccc2ccccc12	0	0	0	0	0	0
CC(=O)Nc1cccc(NC(=O)CSc2ncc(-c3ccc(Cl)cc3)n2Cc2ccco2)c1	0	21µM	0	21µM	0	0
Cc1nn(-c2ccccc2)c(C)c1-c1cc(C(=O)N/N=C/c2ccc(O)cc2)[nH]n1	0	?	0	26µM	0	0
Cc1ccccc1Cc1nc2cccnc2n1C1CCN(C(=O)CC2NC(=O)c3ccccc32)CC1 (centres undefined)	-	?	-	0[9.04 µM]	-	-
CC(c1ccccc1)N1CC(C(=O)Nc2ccc(F)cc2)CC1=O (centres undefined)	0	0	?	0	0	?
O=C(COC(=O)/C=C/c1cccc(Br)c1)Nc1cccc(S(=O)(=O)NC2=NCCC2)c1	0	4.1µM	0	0	0	0
COc1ccccc1NC(=O)C(Cc1ccccc1)NS(=O)(=O)c1cccc2nsnc12 (centres undefined)	0	?	-	?	0	-
CC(C)C[C@@]12C(=O)N(c3cccc(Br)c3)C(=O)N1[C@H](c1ccc(F)cc1)[C@@H]1C(=O)N(C3CCCCC3)C(=O)[C@@H]12	0	0	0	0	51.4	0
Cc1ccc(N(CC(=O)NCc2ccccc2Cl)S(=O)(=O)c2c(C)noc2C)cc1	-	?	0	0	0	0
SMILES	ClpP mod	DT40 TDP1 no CPT	IL-1B inflam inh	TDP1 cell CPT	DRD3 agonist	D3 antag
CC(Sc1nc(N2CCCCC2)c2c(c1C#N)CCCC2)C(=O)O (centres undefined)	0	0	0	0	0	0
CCCC1=Nc2cc(C(=O)NCc3ccccc3)ccc2Sc2ccccc21	0	3.3µM	-	4.1µM	0	-
COc1ccc(OC)c(/C(C)=N/Nc2ccc(C(=O)O)cc2)c1	-	0	0	0	0	0
CCOc1ccc(S(=O)(=O)N2CCN(c3cc(Cl)ccc3Cl)CC2)c2ccccc12	?	-	-	-	0	-
CCOc1ccccc1/C=C/C(=O)c1ccc(Cl)cc1	0	16.4µM	0	?	0	0
CC(C)C(NC(=O)c1ccco1)C(=O)OCc1cc([N+](=O)[O-])cc2c1OCOC2 (centres undefined)	0	?	0	?	0	0
CCCOc1ccc(F)cc1-c1cc(C(=O)NC(C)C)[nH]n1	0	?	0	?	0	0
Cc1cc(O)c(C=O)c2c1C(=O)Oc1c(C)c(O)c3c(c1O2)C(O)OC3=O (centres undefined)	-	0	-	0	-	-
Cc1ccc(-n2c(SCc3nc(-c4ccccc4C)no3)nnc2-c2ccncc2)cc1C	0	21µM	-	23µM	0	-
O=C(C1CC(=O)N(c2ccc3c(c2)OCCO3)C1)N1CCN(S(=O)(=O)c2cccc(F)c2)CC1 (centres undefined)	0	?	0	0	0	0
CC(C)COc1ccc(C(=O)N(Cc2ccc(N(C)C)cc2)Cc2ccco2)cc1	0	14.6µM	-	18.4µM	0	-
COc1cccc(/C=C/C(=O)O)c1C(C)C	-	0	-	0	-	-
Cc1ccc(C(=O)CSc2nc3ccccc3o2)cc1	0	0	-53.7	0	0	0
COc1cccc(S(=O)(=O)Nc2ccc3c(c2)OCCO3)c1	14.1µM	?	0	?	0	0
Cc1ccc(C)c(NC(=S)NNC(=O)c2csc3c2CCCC3)c1	0	0	0	0	0	0
Cc1nc(C(=O)NCc2ccccc2)sc1C1(C)CC(c2ccccc2)=NO1 (centres undefined)	0	0	0	?	0	-50.4
Cc1cnc(-n2ncc(C(=O)NCC(C)(C)N3CCOCC3)c2C(C)C)nc1-c1ccc(F)cc1	-	0	-	0	-	-
COc1ccc(-c2cc(N)n(S(=O)(=O)c3c(F)c(F)c(F)c(F)c3F)n2)cc1OC	0	0.82µM	-87	0.18µM	0	-56
COc1ccc(-c2nc3ccccc3o2)cc1NC(=O)COc1ccc(C(C)(C)C)cc1	0	16µM	-	?	0	-
COc1ccc(-c2cc(C(=O)Nc3ccccc3O)c3ccccc3n2)cc1OC	-	?	0	0	0	0
COc1ccc(C2/C=C\CN(C(=O)OCC3c4ccccc4-c4ccccc43)CC(=O)N2Cc2cccc(F)c2)cc1 (centres undefined)	0	23µM	0	?	0	0
COc1ccc(OC)c(S(=O)(=O)N2CCN(c3ccccc3)CC2)c1	0	0	0	0	0	0
CN(C)S(=O)(=O)c1cc(NC(=O)CNCc2ccccc2)ccc1Cl	-	?	0	0	0	0
COC(=O)N1CCC2(CCCN(c3cccc(-c4ccccc4)c3)C2)CC1	-	?	-	0	-	-
CN(C)S(=O)(=O)n1cc(/C=C(\NC(=O)c2ccccc2)C(=O)N2CCCCC2)c2ccccc21	0	18µM	0	23µM	0	0
COc1ccc(C)cc1S(=O)(=O)Nc1ccc(F)cc1	0	0	0	0	0	0
